# Measured values: article PMC7862700, “An all-to-all approach to the identification of sequence-specific readers for epigenetic DNA modifications on cytosine”
# Tests used:
# Assay in all cases: DAPPL (digital affinity profiling via proximity ligation, sequencing); 10 mM Tris-HCl pH 7.5, 50 mM NaCl, 1 mM DTT, 4% glycerol, room temperature, 30 min; GST-TFs on glutathione beads, 16-mer random dsDNA library, 0.1% formaldehyde crosslink after washing; high values mean tight binding
# FLI1 = biological target: T1, FLI1 (Homo sapiens, UniProt Q01543 1-452); conditions: protein: recombinant; tags: N-terminal GST; dsDNA, one strand shown
# T1 sequence: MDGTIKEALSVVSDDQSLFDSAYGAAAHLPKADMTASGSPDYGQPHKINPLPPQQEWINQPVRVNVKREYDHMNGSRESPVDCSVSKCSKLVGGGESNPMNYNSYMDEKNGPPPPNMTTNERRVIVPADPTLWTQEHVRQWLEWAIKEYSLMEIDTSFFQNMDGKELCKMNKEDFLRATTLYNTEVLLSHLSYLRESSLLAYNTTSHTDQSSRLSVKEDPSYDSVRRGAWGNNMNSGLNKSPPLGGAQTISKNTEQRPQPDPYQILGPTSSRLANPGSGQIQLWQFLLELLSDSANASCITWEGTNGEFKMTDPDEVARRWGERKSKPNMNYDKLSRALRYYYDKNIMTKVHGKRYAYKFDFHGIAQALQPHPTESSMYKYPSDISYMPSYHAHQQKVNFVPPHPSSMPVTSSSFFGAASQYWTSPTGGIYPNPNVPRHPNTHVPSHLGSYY
# Summary of the method: (§1)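 Binding signal is given per hexamer as its read frequency for a factor divided by its frequency in the tag-only sample. GST-fused human transcription factors were expressed in yeast, captured on glutathione beads, barcoded with DNA and pooled with that sample, then incubated with 200 nmole of a 16-mer random double-stranded DNA library in Tris/NaCl/DTT/glycerol buffer for 30 min at room temperature. The pools were then washed, crosslinked, proximity-ligated, amplified by PCR and sequenced on an Illumina NextSeq500.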
# ELK1 = biological target: T2, ELK1 (Homo sapiens, UniProt P19419 1-428); conditions: protein: recombinant; tags: N-terminal GST; dsDNA, one strand shown
# T2 sequence: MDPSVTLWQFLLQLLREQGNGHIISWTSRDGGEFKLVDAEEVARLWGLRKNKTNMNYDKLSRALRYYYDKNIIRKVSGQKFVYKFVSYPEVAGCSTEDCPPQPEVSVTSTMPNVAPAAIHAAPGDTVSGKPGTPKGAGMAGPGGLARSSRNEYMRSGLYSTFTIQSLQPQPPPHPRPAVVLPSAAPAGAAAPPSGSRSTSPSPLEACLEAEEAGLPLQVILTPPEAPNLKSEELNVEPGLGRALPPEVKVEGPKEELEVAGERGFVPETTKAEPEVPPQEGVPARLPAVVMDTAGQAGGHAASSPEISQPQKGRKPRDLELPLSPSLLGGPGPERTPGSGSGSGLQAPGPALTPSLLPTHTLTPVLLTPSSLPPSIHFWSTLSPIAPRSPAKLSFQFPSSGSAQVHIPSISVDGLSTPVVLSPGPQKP
# Summary of the method: as §1
# GABPA = biological target: T3, GABPA (Homo sapiens, UniProt Q06546 1-454); conditions: protein: recombinant; tags: N-terminal GST; dsDNA, one strand shown
# T3 sequence: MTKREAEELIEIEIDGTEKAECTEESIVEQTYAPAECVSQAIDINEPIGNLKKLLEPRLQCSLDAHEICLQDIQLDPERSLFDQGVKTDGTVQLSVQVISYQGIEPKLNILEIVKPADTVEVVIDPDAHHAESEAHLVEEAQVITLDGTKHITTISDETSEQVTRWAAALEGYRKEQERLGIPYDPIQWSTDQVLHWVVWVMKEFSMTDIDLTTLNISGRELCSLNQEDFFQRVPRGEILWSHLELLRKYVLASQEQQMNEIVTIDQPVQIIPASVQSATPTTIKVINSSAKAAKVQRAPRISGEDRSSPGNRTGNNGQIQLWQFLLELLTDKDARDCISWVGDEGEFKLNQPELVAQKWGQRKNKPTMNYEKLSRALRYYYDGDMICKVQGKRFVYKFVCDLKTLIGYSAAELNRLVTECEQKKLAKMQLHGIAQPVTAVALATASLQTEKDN
# Summary of the method: as §1
# ERG = biological target: T4, ERG (Homo sapiens, UniProt P11308 1-479); conditions: protein: recombinant; tags: N-terminal GST; dsDNA, one strand shown
# T4 sequence: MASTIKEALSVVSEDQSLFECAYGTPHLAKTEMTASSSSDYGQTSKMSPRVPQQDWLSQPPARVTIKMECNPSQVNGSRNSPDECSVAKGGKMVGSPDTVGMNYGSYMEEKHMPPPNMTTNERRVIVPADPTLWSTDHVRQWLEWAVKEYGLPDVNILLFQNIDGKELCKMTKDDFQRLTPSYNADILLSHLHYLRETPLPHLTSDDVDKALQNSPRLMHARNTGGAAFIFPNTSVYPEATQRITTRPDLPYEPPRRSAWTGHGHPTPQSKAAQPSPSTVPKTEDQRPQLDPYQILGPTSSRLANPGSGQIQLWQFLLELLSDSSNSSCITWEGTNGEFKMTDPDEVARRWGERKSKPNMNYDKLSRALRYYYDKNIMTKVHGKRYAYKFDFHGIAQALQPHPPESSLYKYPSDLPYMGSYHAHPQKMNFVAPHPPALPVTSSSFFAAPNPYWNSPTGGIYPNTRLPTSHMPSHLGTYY
# Summary of the method: as §1
# ELF1 = ELF1 (Homo sapiens, UniProt P32519 1-619); conditions: protein: recombinant; tags: N-terminal GST; dsDNA, one strand shown
# Summary of the method: as §1
# EHF = biological target: T5, EHF (Homo sapiens, UniProt Q9NZC4 1-300); conditions: protein: recombinant; tags: N-terminal GST; dsDNA, one strand shown
# T5 sequence: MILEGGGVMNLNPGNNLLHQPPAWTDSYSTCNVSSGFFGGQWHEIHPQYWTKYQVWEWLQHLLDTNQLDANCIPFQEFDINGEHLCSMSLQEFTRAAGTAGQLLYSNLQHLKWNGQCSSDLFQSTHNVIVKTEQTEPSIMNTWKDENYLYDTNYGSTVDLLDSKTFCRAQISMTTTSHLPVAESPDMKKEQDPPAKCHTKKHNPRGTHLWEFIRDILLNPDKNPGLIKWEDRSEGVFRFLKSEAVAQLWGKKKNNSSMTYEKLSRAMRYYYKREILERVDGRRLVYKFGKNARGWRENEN
# Summary of the method: as §1
# SPI1 = SPI1 (Homo sapiens, UniProt P17947 1-270); conditions: protein: recombinant; tags: N-terminal GST; dsDNA, one strand shown
# Summary of the method: as §1
# SPIB = SPIB (Homo sapiens, UniProt Q01892 1-262); conditions: protein: recombinant; tags: N-terminal GST; dsDNA, one strand shown
# Summary of the method: as §1
# ELK3 = biological target: T6, ELK3 (Homo sapiens, UniProt P41970 1-407); conditions: protein: recombinant; tags: N-terminal GST; dsDNA, one strand shown
# T6 sequence: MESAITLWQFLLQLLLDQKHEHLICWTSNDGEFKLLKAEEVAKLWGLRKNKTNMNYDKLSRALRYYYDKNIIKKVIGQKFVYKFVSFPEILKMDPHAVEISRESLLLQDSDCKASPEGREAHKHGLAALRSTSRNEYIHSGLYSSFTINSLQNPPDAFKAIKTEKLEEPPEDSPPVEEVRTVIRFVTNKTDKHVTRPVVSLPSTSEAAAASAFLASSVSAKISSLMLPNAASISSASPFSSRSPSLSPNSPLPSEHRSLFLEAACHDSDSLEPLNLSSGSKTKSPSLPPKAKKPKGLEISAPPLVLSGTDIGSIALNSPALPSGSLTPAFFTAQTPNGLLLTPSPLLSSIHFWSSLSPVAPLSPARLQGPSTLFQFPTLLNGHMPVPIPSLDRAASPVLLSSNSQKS
# Summary of the method: as §1
# FEV = biological target: T7, FEV (Homo sapiens, UniProt Q99581 1-238); conditions: protein: recombinant; tags: N-terminal GST; dsDNA, one strand shown
# T7 sequence: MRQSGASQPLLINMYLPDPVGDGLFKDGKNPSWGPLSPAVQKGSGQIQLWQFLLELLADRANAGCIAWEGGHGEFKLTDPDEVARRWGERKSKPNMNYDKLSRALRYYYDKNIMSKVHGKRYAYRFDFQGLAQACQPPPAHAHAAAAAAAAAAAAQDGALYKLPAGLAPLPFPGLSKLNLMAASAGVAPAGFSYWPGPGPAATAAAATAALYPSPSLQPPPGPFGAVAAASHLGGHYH
# Summary of the method: as §1
# ETV5 = ETV5 (Homo sapiens, UniProt P41161 1-510); conditions: protein: recombinant; tags: N-terminal GST; dsDNA, one strand shown
# Summary of the method: as §1
# HSF1 = HSF1 (Homo sapiens, UniProt Q00613 1-529); conditions: protein: recombinant; tags: N-terminal GST; chain copies: 3; dsDNA, one strand shown
# Summary of the method: as §1
# SPIC = biological target: T8, SPIC (Homo sapiens, UniProt Q8N5J4 1-248); conditions: protein: recombinant; tags: N-terminal GST; dsDNA, one strand shown
# T8 sequence: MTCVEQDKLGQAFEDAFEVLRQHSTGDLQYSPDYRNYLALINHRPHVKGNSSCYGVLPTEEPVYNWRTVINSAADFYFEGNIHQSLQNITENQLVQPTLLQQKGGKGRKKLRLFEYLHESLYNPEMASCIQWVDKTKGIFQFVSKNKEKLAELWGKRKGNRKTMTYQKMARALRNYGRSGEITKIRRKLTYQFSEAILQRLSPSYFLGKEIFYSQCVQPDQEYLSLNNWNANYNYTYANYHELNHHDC
# Summary of the method: as §1
# ELF4 = ELF4 (Homo sapiens, UniProt Q99607 1-663); conditions: protein: recombinant; tags: N-terminal GST; dsDNA, one strand shown
# Summary of the method: as §1
# ELK4 = biological target: T9, ELK4 (Homo sapiens, UniProt P28324-2 1-405); conditions: protein: recombinant; tags: N-terminal GST; dsDNA, one strand shown
# T9 sequence: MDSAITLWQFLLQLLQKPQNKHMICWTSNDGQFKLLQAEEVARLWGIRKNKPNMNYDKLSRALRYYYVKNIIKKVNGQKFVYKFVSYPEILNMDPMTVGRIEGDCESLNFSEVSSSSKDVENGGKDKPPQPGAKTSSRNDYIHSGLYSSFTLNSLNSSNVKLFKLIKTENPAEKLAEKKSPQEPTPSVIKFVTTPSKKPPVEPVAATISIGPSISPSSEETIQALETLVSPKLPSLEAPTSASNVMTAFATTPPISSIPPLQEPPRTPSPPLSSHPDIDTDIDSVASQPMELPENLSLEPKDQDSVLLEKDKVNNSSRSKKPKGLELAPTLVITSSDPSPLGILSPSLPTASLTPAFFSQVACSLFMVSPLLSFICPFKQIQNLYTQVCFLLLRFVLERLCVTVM
# Summary of the method: as §1
# ETV2 = biological target: T10, ETV2 (Homo sapiens, UniProt O00321 1-342); conditions: protein: recombinant; tags: N-terminal GST; dsDNA, one strand shown
# T10 sequence: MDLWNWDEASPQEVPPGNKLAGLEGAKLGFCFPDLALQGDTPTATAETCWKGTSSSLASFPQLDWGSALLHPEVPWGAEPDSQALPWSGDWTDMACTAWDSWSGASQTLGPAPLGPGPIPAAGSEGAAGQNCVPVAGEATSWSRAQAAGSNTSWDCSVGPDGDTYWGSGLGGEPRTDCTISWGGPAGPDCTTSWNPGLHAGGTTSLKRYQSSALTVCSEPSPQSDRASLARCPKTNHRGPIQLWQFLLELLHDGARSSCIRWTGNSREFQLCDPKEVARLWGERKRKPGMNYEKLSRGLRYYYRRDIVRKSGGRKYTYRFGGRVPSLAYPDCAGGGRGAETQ
# Summary of the method: as §1
# ELF3 = biological target: T11, ELF3 (Homo sapiens, UniProt P78545 1-371); conditions: protein: recombinant; tags: N-terminal GST; dsDNA, one strand shown
# T11 sequence: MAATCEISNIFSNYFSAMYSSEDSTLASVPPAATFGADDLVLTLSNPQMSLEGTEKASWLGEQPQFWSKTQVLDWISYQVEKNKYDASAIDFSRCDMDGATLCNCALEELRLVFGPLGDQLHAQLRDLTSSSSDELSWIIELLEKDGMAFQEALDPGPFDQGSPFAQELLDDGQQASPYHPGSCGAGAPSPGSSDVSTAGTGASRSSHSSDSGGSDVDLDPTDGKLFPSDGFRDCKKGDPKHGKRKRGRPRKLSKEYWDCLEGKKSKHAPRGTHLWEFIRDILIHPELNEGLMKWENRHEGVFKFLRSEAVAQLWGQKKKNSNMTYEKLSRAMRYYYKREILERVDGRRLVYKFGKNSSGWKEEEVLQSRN
# Summary of the method: as §1
# CRX = CRX (Homo sapiens, UniProt O43186 1-299); conditions: protein: recombinant; tags: N-terminal GST; dsDNA, one strand shown
# Summary of the method: as §1
# ETV1 = ETV1 (Homo sapiens, UniProt P50549 1-477); conditions: protein: recombinant; tags: N-terminal GST; dsDNA, one strand shown
# Summary of the method: as §1
# Sequence of HSF1 (Q00613 whole entry): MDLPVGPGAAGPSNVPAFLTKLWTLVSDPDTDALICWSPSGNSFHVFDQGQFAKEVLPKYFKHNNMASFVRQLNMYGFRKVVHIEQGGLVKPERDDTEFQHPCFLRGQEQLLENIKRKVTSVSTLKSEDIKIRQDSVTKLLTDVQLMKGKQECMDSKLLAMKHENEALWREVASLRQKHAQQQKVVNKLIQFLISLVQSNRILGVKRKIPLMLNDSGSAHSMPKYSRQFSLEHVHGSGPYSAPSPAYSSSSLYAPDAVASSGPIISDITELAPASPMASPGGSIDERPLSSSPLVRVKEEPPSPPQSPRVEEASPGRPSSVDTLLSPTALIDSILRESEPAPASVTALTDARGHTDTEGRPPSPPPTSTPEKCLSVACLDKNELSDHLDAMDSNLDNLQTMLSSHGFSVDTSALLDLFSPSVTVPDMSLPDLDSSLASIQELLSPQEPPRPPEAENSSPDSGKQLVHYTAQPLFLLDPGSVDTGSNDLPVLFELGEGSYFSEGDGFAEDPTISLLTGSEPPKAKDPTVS
# Sequence of ELF4 (Q99607 whole entry): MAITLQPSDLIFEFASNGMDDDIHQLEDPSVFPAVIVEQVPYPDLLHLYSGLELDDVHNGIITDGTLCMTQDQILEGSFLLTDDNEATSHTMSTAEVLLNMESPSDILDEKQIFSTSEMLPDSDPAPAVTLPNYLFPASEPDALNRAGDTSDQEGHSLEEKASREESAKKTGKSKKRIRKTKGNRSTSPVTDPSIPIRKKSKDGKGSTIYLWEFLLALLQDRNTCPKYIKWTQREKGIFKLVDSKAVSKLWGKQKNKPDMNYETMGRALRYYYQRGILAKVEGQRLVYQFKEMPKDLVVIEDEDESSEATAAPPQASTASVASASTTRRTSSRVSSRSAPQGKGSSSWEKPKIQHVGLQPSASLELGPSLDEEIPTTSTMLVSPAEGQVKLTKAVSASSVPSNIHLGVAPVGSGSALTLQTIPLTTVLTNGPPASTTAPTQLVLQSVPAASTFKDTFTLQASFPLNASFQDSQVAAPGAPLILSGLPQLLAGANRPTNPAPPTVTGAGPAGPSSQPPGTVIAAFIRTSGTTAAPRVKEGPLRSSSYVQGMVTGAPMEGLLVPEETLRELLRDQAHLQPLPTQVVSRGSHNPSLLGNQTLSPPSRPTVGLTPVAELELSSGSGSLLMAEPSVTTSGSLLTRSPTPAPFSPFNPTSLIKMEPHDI
# Sequence of ELF1 (P32519 whole entry): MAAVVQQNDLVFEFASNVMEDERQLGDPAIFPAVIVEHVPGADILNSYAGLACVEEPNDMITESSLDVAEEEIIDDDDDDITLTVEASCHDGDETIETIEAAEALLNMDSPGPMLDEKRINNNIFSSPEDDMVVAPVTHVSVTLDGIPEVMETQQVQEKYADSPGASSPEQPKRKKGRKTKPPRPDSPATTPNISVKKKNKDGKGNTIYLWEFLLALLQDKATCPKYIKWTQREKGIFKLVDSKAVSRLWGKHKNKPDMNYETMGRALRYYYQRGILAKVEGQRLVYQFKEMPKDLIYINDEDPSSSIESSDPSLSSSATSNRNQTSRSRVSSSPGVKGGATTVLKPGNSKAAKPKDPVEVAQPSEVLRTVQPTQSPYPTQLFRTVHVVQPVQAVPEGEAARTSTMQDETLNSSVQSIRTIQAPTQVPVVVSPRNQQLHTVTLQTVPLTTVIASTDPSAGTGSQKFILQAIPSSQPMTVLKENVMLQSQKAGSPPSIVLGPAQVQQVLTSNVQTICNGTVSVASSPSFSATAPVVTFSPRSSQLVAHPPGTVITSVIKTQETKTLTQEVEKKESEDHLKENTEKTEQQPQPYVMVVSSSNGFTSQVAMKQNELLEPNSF
# Sequence of SPIB (Q01892 whole entry): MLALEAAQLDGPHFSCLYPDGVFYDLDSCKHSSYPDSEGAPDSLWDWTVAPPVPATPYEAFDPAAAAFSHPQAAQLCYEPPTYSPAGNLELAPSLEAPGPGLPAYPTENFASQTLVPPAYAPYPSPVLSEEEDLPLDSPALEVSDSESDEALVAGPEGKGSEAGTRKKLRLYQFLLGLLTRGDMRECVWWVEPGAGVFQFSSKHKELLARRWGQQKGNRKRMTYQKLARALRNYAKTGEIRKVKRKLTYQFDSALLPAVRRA
# Sequence of ETV5 (P41161 whole entry): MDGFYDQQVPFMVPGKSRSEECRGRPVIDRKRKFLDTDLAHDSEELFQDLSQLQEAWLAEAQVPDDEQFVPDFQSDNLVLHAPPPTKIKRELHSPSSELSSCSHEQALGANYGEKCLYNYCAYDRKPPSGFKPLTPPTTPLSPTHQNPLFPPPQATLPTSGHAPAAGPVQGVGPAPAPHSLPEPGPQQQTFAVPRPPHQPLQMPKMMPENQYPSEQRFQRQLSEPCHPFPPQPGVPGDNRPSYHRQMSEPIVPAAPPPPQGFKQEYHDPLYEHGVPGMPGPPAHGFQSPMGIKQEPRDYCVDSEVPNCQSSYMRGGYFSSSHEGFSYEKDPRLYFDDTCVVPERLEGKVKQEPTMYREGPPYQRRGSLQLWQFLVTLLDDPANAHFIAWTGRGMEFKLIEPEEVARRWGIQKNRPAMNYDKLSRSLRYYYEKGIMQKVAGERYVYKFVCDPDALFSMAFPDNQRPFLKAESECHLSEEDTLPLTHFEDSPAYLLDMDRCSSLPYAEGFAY
# Sequence of ETV1 (P50549 whole entry): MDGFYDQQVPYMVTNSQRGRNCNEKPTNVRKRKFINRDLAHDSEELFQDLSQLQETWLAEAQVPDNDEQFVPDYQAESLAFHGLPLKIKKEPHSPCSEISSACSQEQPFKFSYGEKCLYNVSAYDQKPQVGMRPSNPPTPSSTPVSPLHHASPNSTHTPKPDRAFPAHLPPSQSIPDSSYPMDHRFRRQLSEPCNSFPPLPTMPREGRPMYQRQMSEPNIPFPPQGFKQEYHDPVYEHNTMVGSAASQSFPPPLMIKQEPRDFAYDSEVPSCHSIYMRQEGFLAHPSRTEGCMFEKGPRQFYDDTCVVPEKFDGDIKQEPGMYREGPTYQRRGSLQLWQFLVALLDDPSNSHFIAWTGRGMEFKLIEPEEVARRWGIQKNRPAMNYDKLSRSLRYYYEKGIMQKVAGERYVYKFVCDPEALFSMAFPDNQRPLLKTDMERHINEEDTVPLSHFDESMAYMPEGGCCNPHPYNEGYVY
# Sequence of CRX (O43186 whole entry): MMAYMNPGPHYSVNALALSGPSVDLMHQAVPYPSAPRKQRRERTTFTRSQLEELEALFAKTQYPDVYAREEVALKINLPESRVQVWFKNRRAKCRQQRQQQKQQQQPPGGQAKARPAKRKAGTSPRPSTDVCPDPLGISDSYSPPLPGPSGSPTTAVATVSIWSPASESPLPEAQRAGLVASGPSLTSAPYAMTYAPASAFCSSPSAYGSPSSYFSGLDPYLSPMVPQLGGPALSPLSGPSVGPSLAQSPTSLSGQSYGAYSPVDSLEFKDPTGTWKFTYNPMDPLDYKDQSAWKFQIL
sequence,measurement,setting,value
ATCCGC,binding signal,FLI1,"1.82 fold enrichment (6-mer frequency, TF over GST control)"
same,binding signal,ELK1,"1.86 fold enrichment (6-mer frequency, TF over GST control)"
same,binding signal,GABPA,"1.57 fold enrichment (6-mer frequency, TF over GST control)"
same,binding signal,ERG,"1.93 fold enrichment (6-mer frequency, TF over GST control)"
same,binding signal,ELF1,"1.76 fold enrichment (6-mer frequency, TF over GST control)"
same,binding signal,EHF,"1.82 fold enrichment (6-mer frequency, TF over GST control)"
same,binding signal,SPI1,"1.74 fold enrichment (6-mer frequency, TF over GST control)"
same,binding signal,SPIB,"1.82 fold enrichment (6-mer frequency, TF over GST control)"
same,binding signal,ELK3,"2.04 fold enrichment (6-mer frequency, TF over GST control)"
same,binding signal,FEV,"2.09 fold enrichment (6-mer frequency, TF over GST control)"
same,binding signal,ETV5,"1.78 fold enrichment (6-mer frequency, TF over GST control)"
same,binding signal,HSF1,"1.58 fold enrichment (6-mer frequency, TF over GST control)"
same,binding signal,SPIC,"1.68 fold enrichment (6-mer frequency, TF over GST control)"
same,binding signal,ELF4,"1.65 fold enrichment (6-mer frequency, TF over GST control)"
same,binding signal,ELK4,"1.6 fold enrichment (6-mer frequency, TF over GST control)"
same,binding signal,ETV2,"1.9 fold enrichment (6-mer frequency, TF over GST control)"
same,binding signal,ELF3,"1.62 fold enrichment (6-mer frequency, TF over GST control)"
same,binding signal,CRX,"2.06 fold enrichment (6-mer frequency, TF over GST control)"
same,binding signal,ETV1,"1.8 fold enrichment (6-mer frequency, TF over GST control)"
